NOTCH agonist = agonists of NOTCH signaling; activation, % at 2.5 µM; 15,000 compounds, 0.4% hits; NOTCH signaling luciferase reporter cells, luminescence; in the data active = activation above about 2.2%
luminol inh ctr = counter-screen for Nox1 inhibitors: inhibitors of luminol chemiluminescence; 16,000 compounds, 0.4% hits; AID 1823, 2009; HRP/luminol/H2O2 chemiluminescence counterscreen; inhibition, % at 6.7 µM; also: reference of the scale not given here
PME-1 Maybridge = inhibitors of human PME-1 in Maybridge library; Protein phosphatase methylesterase 1 (Homo sapiens), Q9Y570; recombinant PME-1, FP-Rh probe fluorescence polarization; inhibition, % at 9 µM; 16,000 compounds, 0.5% hits; in the data active = inhibition above about 30%
S1P1 agonist = activates the human S1P1 receptor. Sphingosine 1-phosphate receptor 1 (Homo sapiens), P21453. S1P1 agonist cell-based reporter assay. activation, % at 4.5 µM. 16,000 compounds, 1.5% hits. AID 1044, 2008; in the data active = activation above about 80%
rat GALR2 ag = agonists of rat galanin receptor 2 (GALR2) | activation, % at 10 µM | 16,000 compounds, 0.5% hits | AID 833, 2007 | cell-based GALR2 agonist screen | Galanin receptor type 2 (Rattus norvegicus), O08726; in the data active = activation above about 15%
Nox1 inhibitor = inhibitors of human NADPH oxidase 1 (Nox1) | inhibition, % at 6.7 µM | Q9Y5S8 | AID 1792, 2009 | 16,000 compounds, 0.81% hits | HT29 cells, luminol chemiluminescence ROS
Target sequence (Q9Y5S8 whole entry, looked up): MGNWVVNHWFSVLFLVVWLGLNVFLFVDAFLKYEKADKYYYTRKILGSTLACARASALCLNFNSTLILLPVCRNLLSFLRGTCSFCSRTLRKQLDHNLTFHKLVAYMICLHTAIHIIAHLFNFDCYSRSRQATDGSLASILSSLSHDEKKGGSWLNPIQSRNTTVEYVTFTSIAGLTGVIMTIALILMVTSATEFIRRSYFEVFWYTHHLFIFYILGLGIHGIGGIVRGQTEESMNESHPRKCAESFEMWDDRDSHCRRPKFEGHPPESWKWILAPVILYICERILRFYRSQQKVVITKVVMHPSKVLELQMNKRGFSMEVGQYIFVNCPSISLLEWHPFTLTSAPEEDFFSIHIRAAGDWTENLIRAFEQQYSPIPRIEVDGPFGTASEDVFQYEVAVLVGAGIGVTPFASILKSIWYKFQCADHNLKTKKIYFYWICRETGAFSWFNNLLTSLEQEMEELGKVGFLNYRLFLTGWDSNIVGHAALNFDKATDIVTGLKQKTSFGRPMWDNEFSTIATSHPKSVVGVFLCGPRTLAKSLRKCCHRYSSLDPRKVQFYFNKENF
Hits are given with their value; . = inactive; / = no result shown. An excerpt weighted towards active compounds, which were near 4.1% of everything screened. Rule as the data show it, unless noted: active = inhibition above about 75%; inactive = the rest.

SMILES	NOTCH agonist	luminol inh ctr	PME-1 Maybridge	S1P1 agonist	rat GALR2 ag	Nox1 inhibitor
O=S(=O)(Nc1cccc2cccnc12)c1cc(Cl)c(Cl)cc1Cl	.	.	.	.	.	.
CCOC(=O)c1c(NC(=O)c2ccc([N+](=O)[O-])o2)nc(SC)n1Cc1cccs1	.	.	.	87	.	.
N#C/C(=C\Nc1ccc2c(c1)OCCO2)C(=O)c1ccc(Cl)cc1	.	.	.	85	.	.
Cc1cc(C(=O)NCc2ccc3c(c2)OCCCO3)nn1C	.	.	.	.	.	.
O=S(=O)(c1ccccc1)N1CCN(c2ncnc3sccc23)CC1	.	.	.	92	.	.
CC(C)OC(=O)c1ccc([N+](=O)[O-])cc1	.	.	.	.	.	.
Cc1c(Cc2c(Cl)cccc2Cl)c(=O)oc2cc(O)ccc12	.	.	33	.	.	.
N#CC(C#N)=C1c2cc(S(N)(=O)=O)cc([N+](=O)[O-])c2-c2c1cc(S(N)(=O)=O)cc2[N+](=O)[O-]	.	.	73	.	.	.
Cc1c(-c2ccnc(-c3ccccc3)n2)sc2nc(C(F)(F)F)nn12	.	.	.	.	.	.
COc1ccc(S(=O)(=O)N2CCN(c3ccc(C(F)(F)F)cc3[N+](=O)[O-])CC2)cc1OC	.	.	.	.	80	.
O=C(Cc1ccccc1Cl)N/N=C(/C(=O)O)c1ccccc1	.	.	38	.	.	.
N#Cc1ccc(N2CCN(S(=O)(=O)c3ccccc3)CC2)nc1	3.4	.	.	.	.	.
CN(C)c1ccc(NC(=O)Nc2ccc(OCc3ccccc3)cc2)cc1	.	.	.	.	.	107
Cc1ccc(NC(=O)Nc2ccc(OCc3ccccc3)cc2)cc1NS(C)(=O)=O	/	.	.	88	.	.
Cc1cc(-c2onc(C)c2C(=O)O/N=C(\N)c2cccc(C(F)(F)F)c2)no1	.	.	.	.	.	.
O=S(=O)(Nc1ccc(N2CCCCC2)cc1)c1cc(S(=O)(=O)c2ccccc2)cs1	.	.	.	.	.	104
COC(=O)c1cnc(NNS(=O)(=O)c2ccc(Cl)cc2)nc1C(F)(F)F	.	.	.	.	.	98
O=[N+]([O-])c1cnc(Sc2n[nH]c(-c3cccs3)n2)s1	.	.	.	.	.	.
O=C1Nc2ccc(OC(F)(F)F)cc2C1=O	.	.	.	.	26	.
COc1cccc(C2Nc3ccccc3C(=O)N2NS(=O)(=O)c2ccc(C)cc2)c1O (stereo not drawn)	.	99	.	.	.	.
O=C(O)c1ccc([N+](=O)[O-])cc1Oc1cccc([N+](=O)[O-])c1	.	.	.	.	.	.
CN1OC(COC(=O)c2cc(Cl)cc(Cl)c2)CC12C1CC3CC(C1)CC2C3 (stereo not drawn)	.	.	.	.	.	.
O=C(NCc1ccc(F)c(Cl)c1)Nc1csc([N+](=O)[O-])c1	.	.	.	.	.	.
COc1cc(C(=O)c2cc(Cl)ccc2N)ccc1O	.	.	.	.	.	.
COC(=O)c1scc(C)c1-n1cccc1	.	.	.	.	.	.
SMILES	NOTCH agonist	luminol inh ctr	PME-1 Maybridge	S1P1 agonist	rat GALR2 ag	Nox1 inhibitor
CCOC(=O)c1cc(C(=O)CSc2ccc(C(F)(F)F)cn2)on1	.	.	.	.	.	.
O=C1NNC(SCc2ccc(Br)cc2)=Nc2ccccc21	.	.	.	96	.	.
NC(N)=N/C(N)=N/c1nccs1	.	.	.	.	.	.
O=[N+]([O-])c1ccc(N2CCN(c3ccc([N+](=O)[O-])cc3CO)CC2)c(CO)c1	.	.	.	82	.	.
CSc1nc(C)nc(N)c1C#N	.	.	.	.	.	.
COc1cc(NS(=O)(=O)c2c(C)oc3c(F)c(F)c(F)c(F)c23)cc(OC)c1OC	/	.	.	.	.	.
O=c1c(C=Nc2ccccc2)c(Nc2ccccc2)[nH]n1-c1ccccc1	.	.	84	.	.	.
COc1ccc(/C=C2\SC3C(C#N)=C(c4ccc(OC)cc4)C(C#N)=C(N)N3C2=O)cc1 (stereo not drawn)	.	.	.	.	.	.
CC(Oc1ccccc1-c1ccccc1)c1n[nH]c(=S)n1C (stereo not drawn)	/	94	.	.	.	.
CC(=O)Nc1ccc(OC(F)(F)F)cc1Cl	.	.	.	.	.	.
Cc1cc(=O)n(CCO)c(=O)[nH]1	.	.	.	.	.	.
Cc1cc(NC(=O)c2cc(-c3ccccc3)c(C(F)(F)F)s2)on1	.	.	.	.	.	.
CCOC(=O)NC(=S)Nc1ccc(C(C)(C)C)cc1	.	.	.	.	.	.
CN1c2ccsc2C(=O)/C(=N\Nc2cccc(C(F)(F)F)c2)S1(=O)=O	.	.	.	87	.	.
O=C(O)/C=C/C(=O)Nc1ccc(N2CCCCCC2)c(NC(=O)/C=C/C(=O)O)c1	2.4	.	.	.	.	.
O=C1CS/C(=C\C(=O)N2CCOCC2)N1	/	78	.	.	.	.
C#CC1(NC(=O)NCCCCCCNC(=O)NC2(C#C)CCCCC2)CCCCC1	.	.	.	.	.	.
CCOC(=O)Cc1c(C)[nH]n(-c2ccccc2)c1=O	.	.	.	.	.	.
CCOc1ccc2nc(NC(=O)c3ccc([N+](=O)[O-])o3)sc2c1	.	.	.	.	.	.
COCCOc1cc2ncnc(N3CCC(C(=O)O)CC3)c2cc1OCCOC	.	.	.	113	.	.
Cc1ccc(SC#N)c(N)n1	.	.	.	.	.	100
O=[N+]([O-])c1cccnc1Sc1cc(Cl)ccc1Cl	.	.	.	.	.	.
COC(=O)c1cnc(NNC(=O)C(Cl)Cl)nc1C(F)(F)F	.	.	.	.	.	.
CN(C)/C=C(\C#N)C(=O)N1CCCC1	.	.	.	.	.	.
O=C(COCC(=O)N1CCOCC1)N1CCOCC1	.	.	.	.	.	.
SMILES	NOTCH agonist	luminol inh ctr	PME-1 Maybridge	S1P1 agonist	rat GALR2 ag	Nox1 inhibitor
O=C(Nc1ccc(Cl)cc1)Oc1ccc(-c2csnn2)cc1	.	102	.	.	.	.
Nc1nnc(Sc2cc3c(cc2[N+](=O)[O-])C(=O)NC3=O)s1	.	.	.	.	.	76
NC(=O)N/C(CSc1ccc(Cl)cc1)=N\O	.	.	.	.	.	.
O=C(Nc1ccccn1)c1cc(-c2ccccc2)c(C(F)(F)F)s1	.	.	.	87	.	.
O=C(O)/C=C/C(=O)NNC(=O)c1ccccc1[N+](=O)[O-]	/	.	.	.	.	.
CCOC(=O)CCc1ccc2c(c1)NC(c1cccc([N+](=O)[O-])c1)O2 (stereo not drawn)	.	.	.	.	.	96
O=C1CNC(=S)N1CCOc1ccccc1Cl	.	.	.	.	.	.
COc1cc(NC(=O)c2ccccc2)c(C)cc1NC(=O)COc1ccc(Cl)cc1Cl	.	.	.	.	.	.
O=C(Nc1ccc2c(c1)OCCO2)C1CC1	.	.	.	.	.	.
